Measurements published in PubChem BioAssay (NCATS).
Inconclusive results are not listed. Entries that show only a call come without a potency. Calls of active or inactive are those of the source. Calls follow the shape of the dose curve; as a rule, active = well fitted curve in the direction sought with a large enough effect; inconclusive = small, poorly fitted or top-dose-only effect, or another doubt; inactive = no such curve, though single readings can be large; an effect the other way counts as inactive or inconclusive.

Columns and labels:
CP215 = test: qHTS profiling for inhibitors of Plasmodium falciparum proliferation (AID 504749); also: nearly all actives have a fitted effect of over 60% in size; also: potency is read from the fitted curve at half-maximal effect; conditions: P. falciparum in erythrocytes, SYBR Green DNA, 72 h; series mostly up to 12.8 µM
Procedure, shortened: (§1)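 Readout was DNA-dye fluorescence from lysed cultures, ex 485/em 535 nm. Parasitized red cells had grown 72 h with compound; data scaled between 0.29 uM artemisinin and DMSO wells and corrected using vehicle-only plates.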

CP217 = test: as above; conditions: P. falciparum in erythrocytes, SYBR Green DNA, 72 h; series mostly up to 12.8 µM
Procedure, shortened: as §1

CP247 = test: as above; conditions: P. falciparum in erythrocytes, SYBR Green DNA, 72 h; series mostly up to 12.8 µM
Procedure, shortened: as §1

CP250 = test: as above; conditions: P. falciparum in erythrocytes, SYBR Green DNA, 72 h; series mostly up to 12.8 µM
Procedure, shortened: as §1

CP297 = test: as above; conditions: P. falciparum in erythrocytes, SYBR Green DNA, 72 h; series mostly up to 12.8 µM
Procedure, shortened: as §1

DIV14 = test: as above; conditions: P. falciparum in erythrocytes, SYBR Green DNA, 72 h; series mostly up to 12.8 µM
Procedure, shortened: as §1

DIV17 = test: as above; conditions: P. falciparum in erythrocytes, SYBR Green DNA, 72 h; series mostly up to 12.8 µM
Procedure, shortened: as §1

GB4 = test: as above; conditions: P. falciparum in erythrocytes, SYBR Green DNA, 72 h; series mostly up to 12.8 µM
Procedure, shortened: as §1

HB3 = test: as above; conditions: P. falciparum in erythrocytes, SYBR Green DNA, 72 h; series mostly up to 12.8 µM
Procedure, shortened: as §1

SC27B = test: as above; conditions: P. falciparum in erythrocytes, SYBR Green DNA, 72 h; series mostly up to 12.8 µM
Procedure, shortened: as §1

[1] = biological target: ATP-dependent 6-phosphofructokinase (Trypanosoma brucei brucei) (UniProt O15648); test: qHTS Assay to Find Inhibitors of T. brucei phosphofructokinase: hit validation (AID 492961);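 also: luminescence reports ADP formed as PFK phosphorylates fructose-6-phosphate with ATP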
Procedure, shortened: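 Compounds titrated; %activity normalized to 0x and 1x enzyme controls, curve-fitted. Readout: ADP-Glo luminescence after 45 min room-temperature reaction of 1.25 nM PFK, 0.1 mM ATP, 0.5 mM F6P, pH 8.0.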

ATS189 = test: qHTS profiling for inhibitors of Plasmodium falciparum proliferation (AID 504749); also: nearly all actives have a fitted effect of over 60% in size; also: potency is read from the fitted curve at half-maximal effect; conditions: P. falciparum in erythrocytes, SYBR Green DNA, 72 h; series mostly up to 12.8 µM
Procedure, shortened: as §1

Sequence of ATP-dependent 6-phosphofructokinase (Trypanosoma brucei brucei) (O15648 whole entry, looked up): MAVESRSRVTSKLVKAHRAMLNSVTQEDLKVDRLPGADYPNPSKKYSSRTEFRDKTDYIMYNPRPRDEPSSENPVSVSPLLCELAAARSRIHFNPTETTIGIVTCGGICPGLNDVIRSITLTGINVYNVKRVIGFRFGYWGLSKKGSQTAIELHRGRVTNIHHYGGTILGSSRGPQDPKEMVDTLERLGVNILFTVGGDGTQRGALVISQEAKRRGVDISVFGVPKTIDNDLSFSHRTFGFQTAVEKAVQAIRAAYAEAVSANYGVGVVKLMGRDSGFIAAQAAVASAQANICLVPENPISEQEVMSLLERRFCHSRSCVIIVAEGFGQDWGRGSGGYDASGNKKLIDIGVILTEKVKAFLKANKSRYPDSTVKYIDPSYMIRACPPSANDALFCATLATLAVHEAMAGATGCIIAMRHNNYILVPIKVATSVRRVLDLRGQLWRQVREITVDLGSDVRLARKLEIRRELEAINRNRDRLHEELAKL

## CCC(C)C(=O)OC1CC(O)C=C2C=CC(C)C(CCC(O)CC(O)CC(=O)O)C21 (stereo not drawn)
CP215
  Potency: inactive
CP217
  Potency: inactive
CP247
  Potency: inactive
CP250
  Potency: inactive
CP297
  Potency: inactive
DIV14
  Potency: inactive
DIV17
  Potency: inactive
GB4
  Potency: inactive
HB3
  Potency: inactive
SC27B
  Potency: inactive

## CCCCCCCCCc1ccc(OCCOCCOCCOCCOCCOCCOCCOCCOCCO)cc1
[1]
  outcome: inactive
CP250
  Potency: inactive

## CCC(=O)O[C@@]1(C(=O)CCl)C(C)CC2C3CCC4=CC(=O)C=C[C@@]4(C)[C@]3(F)C(O)C[C@]21C (stereo partly drawn)
[1]
  outcome: inactive
DIV14
  Potency: 13.5 µM (active)
DIV17
  Potency: 15.1 µM (active)
GB4
  Potency: 12 µM (active)

## C[C@@]12CCC(=O)C=C1C=CC1C2CC[C@]2(C)C1CC[C@@]21CCC(=O)O1 (stereo partly drawn)
[1]
  outcome: inactive
CP215
  Potency: inactive
CP297
  Potency: inactive
DIV17
  Potency: inactive
GB4
  Potency: inactive
HB3
  Potency: inactive
SC27B
  Potency: inactive

## CC(=O)OCC(=O)[C@@]12OC3(CCCC3)OC1CC1C3CCC4=CC(=O)C=C[C@@]4(C)[C@]3(F)C(O)C[C@]12C (stereo partly drawn)
[1]
  outcome: inactive
CP250
  Potency: inactive

## C#C[C@]1(O)CCC2C3CCC4=CC(=O)CCC4C3CC[C@@]21C (stereo partly drawn)
[1]
  outcome: inactive

## NC(CCC(=O)N[C@@H](CS)C(=O)NCC(=O)O)C(=O)O (stereo partly drawn)
[1]
  outcome: inactive
ATS189
  Potency: 8.91 µM (active)
CP297
  Potency: 15.1 µM (active)
DIV14
  Potency: 3.01 µM (active)
DIV17
  Potency: 2.69 µM (active)
GB4
  Potency: 6.75 µM (active)
HB3
  Potency: 3.16 µM (active)

## CCOC(=O)C1=CC(OC(CC)CC)C(NC(C)=O)C(N)C1 (stereo not drawn)
ATS189
  Potency: inactive
CP215
  Potency: inactive
CP217
  Potency: inactive
CP247
  Potency: inactive
CP250
  Potency: inactive
HB3
  Potency: inactive
SC27B
  Potency: inactive

## CC1(C)S[C@H]2C(NC(=O)[C@@H](N)c3ccc(O)cc3)C(=O)N2[C@@H]1C(=O)O (stereo partly drawn)
ATS189
  Potency: inactive
CP215
  Potency: inactive
CP217
  Potency: inactive
CP247
  Potency: inactive
CP250
  Potency: inactive
CP297
  Potency: inactive
DIV14
  Potency: inactive
DIV17
  Potency: inactive
GB4
  Potency: inactive
HB3
  Potency: inactive
SC27B
  Potency: inactive

## COC1OC(CO)C(OC2OC(C(=O)O)C(OC3OC(COS(=O)(=O)O)C(OC4OC(C(=O)O)C(OC5OC(CO)C(OC6OC(C(=O)O)C(OC7OC(COS(=O)(=O)O)C(OC8OC(C(=O)O)=C[C@H](O)C8OS(=O)(=O)O)C(O)C7NC(C)=O)[C@@H](O)C6O)C(O)C5NC(C)=O)[C@@H](O)C4O)C(O)C3NC(C)=O)[C@@H](O)C2O)C(O)C1NC(C)=O (stereo partly drawn)
[1]
  outcome: inactive
CP217
  Potency: 10 µM (active)
CP297
  Potency: inactive

## CCC1OC(=O)C(C)[C@@H](O[C@H]2C[C@@](C)(OC)C(O)C(C)O2)C(C)[C@@H](O[C@@H]2OC(C)CC(N(C)C)C2O)[C@@](C)(O)CC(C)C(=O)[C@@H](C)C(O)[C@]1(C)O (stereo partly drawn)
[1]
  outcome: inactive
ATS189
  Potency: inactive
CP215
  Potency: inactive
CP217
  Potency: inactive
CP247
  Potency: inactive
CP250
  Potency: inactive
CP297
  Potency: inactive
DIV14
  Potency: inactive
DIV17
  Potency: inactive
GB4
  Potency: inactive
HB3
  Potency: inactive
SC27B
  Potency: inactive

## C[C@@]12C=CC(=O)C=C1CCC1C3CC(O)[C@@](O)(C(=O)CO)[C@]3(C)CC(O)[C@]12F (stereo partly drawn)
[1]
  outcome: inactive
ATS189
  Potency: inactive
CP215
  Potency: inactive
CP217
  Potency: inactive
CP247
  Potency: inactive
CP250
  Potency: inactive
CP297
  Potency: inactive
DIV14
  Potency: inactive
DIV17
  Potency: inactive
GB4
  Potency: inactive
HB3
  Potency: inactive
SC27B
  Potency: inactive
